This is an account of results in PubChem BioAssay (NCATS).

Results filed as inconclusive are left out. Values without a mark were called inactive. Activity calls are given as the source filed them. The call rests on the fitted dose curve; in most records, active means well fitted cell-killing curve with a large enough effect; inconclusive means small, poorly fitted or top-dose-only effect, or effect the other way; inactive means flat fitted curve, though single readings scatter.

Common to all, as to assay: Primary qHTS to identify gynecologic anti-cancer compounds using libraries of approved drugs and bioactive compounds (AID 1345084); further: nearly all actives have a fitted effect of over 55% in size
Conditions in all cases: Gynecologic cancer cell panel viability, ATPlite luminescence, 48 h; series mostly up to 57.5 µM

The subject of one assay is OV90. The gist of the method: (§1)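 Five-point cytotoxicity, 48 h drug exposure at 37 C, 5% CO2, on cells seeded 16 h beforehand. ATP content read by ATPlite luminescence.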
In a further assay the test system is PA-1. The gist of the method: as §1
A further assay relates to Tov-21-G. The gist of the method:
as §1

The next assay concerns Tov112D. The gist of the method: as §1
A further assay deals with SKOV3. Summed up:
as §1
On the % scale 0 is the no-effect control and ±100 the full control effect; potency means the concentration at half of the fitted maximal effect.

Turning to `O=C(Nc1ccc(Cl)cc1)C1CCCN(C(=O)c2cccc(-c3ccco3)c2)C1` (stereo unspecified), the Potency entry with OV90, with PA-1, in the assay on Tov-21-G and in the assay on Tov112D was “inactive” throughout.
For the molecule `C[C@H](CN(C)C)Oc1nc(Nc2cc3cccc(Cl)c3cn2)cnc1C#N`, the Potency entry with OV90, with PA-1 and in the assay with Tov112D was “inactive” each time. Moreover, the Potency in the assay with SKOV3 is 12600 nM (active).
For the molecule `C=C1C(=O)OC2/C=C(\C)CC/C=C(\C=O)C(OC)C(OC(=O)C(C)CC)C12` (stereo unspecified), the Potency entry in the assay with OV90, in the assay with PA-1, in the assay with SKOV3 and with Tov112D was “inactive” throughout.
In the case of `CN(C)c1cccc(Oc2cnc(Nc3cccc(O)c3)nc2)c1`, the Potency result with OV90, in the assay on PA-1, in the assay on SKOV3 and in the assay with Tov112D was “inactive” in each case.
As for `C=C(C(=O)O[C@H]1C/C(C)=C/CC/C(CO)=C/[C@H]2OC(=O)C(=C)[C@H]12)C(O)CO` (stereo partly specified), the Potency entry with OV90, in the assay on PA-1, in the assay with SKOV3 and with Tov112D was “inactive” throughout.
Consider `COc1ccc(-c2c(C)nn3c(NCCN4CCOCC4)cc(C)nc23)cc1OC`, for which the Potency result with OV90, in the assay with PA-1, in the assay with Tov-21-G and in the assay on Tov112D was “inactive” each time.
For `OC[C@H]1O[C@@H](OC/C=C/c2ccc(O)cc2)[C@H](O)[C@@H](O)[C@@H]1O`, the Potency entry in the assay on OV90, in the assay on PA-1, in the assay with Tov-21-G and in the assay with Tov112D was “inactive” throughout.
`CN(C)CCn1cc(-c2ccc(F)cc2)c(-n2cccc2)n1`: the Potency entry in the assay on OV90, in the assay with PA-1, in the assay with Tov-21-G and with Tov112D was “inactive” each time.
Turning to `Cc1c[nH]c2ncnc(N3CCC(CN)(C(=O)Nc4cccc(OC(=O)N(C)C)c4)CC3)c12`, the Potency with OV90 is 11200 nM (active); with SKOV3, 22400 nM (active). In addition, the Potency result with PA-1 and in the assay on Tov112D was “inactive” each time.
Consider `C=C1C(=O)O[C@@H]2C[C@@]3(C)C[C@@H](O)C[C@H](C)C3=C[C@H]12`, for which the Potency result in the assay on OV90, with PA-1, with SKOV3 and in the assay on Tov112D was “inactive” in each case.
As to `COC(=O)c1cc(Br)cnc1N1CCC(NC2CCCCC2)C(O)C1` (stereo unspecified), the Potency entry in the assay on OV90, in the assay on PA-1, with Tov-21-G and in the assay on Tov112D was “inactive” in each case.
As for `NC(=O)CCCSc1nc(N)nc(-c2c(Cl)cc3c4c(cccc24)COC3)n1`, the Potency was 708 nM (active) in the assay with OV90, 891 nM (active) with PA-1 and 1000 nM (active) with Tov-21-G.
Regarding `CC1=CC2/C=C(\C)CCC(O)C(=O)C(O)CC(=O)C23C(=O)NC(CC(C)C)C3C1C` (stereo unspecified), the Potency entry in the assay on OV90, in the assay on PA-1, in the assay on Tov-21-G and in the assay with Tov112D was “inactive” throughout.
For the molecule `CC[C@@H](C)Nc1cc(C(=O)NC2CC3CCC(C2)N3c2ccc(C(=O)C3CC3)cn2)c(C)cc1C(N)=O` (stereo partly specified), the Potency with OV90 was 316 nM (active); in the assay on PA-1, 355 nM (active); in the assay with Tov-21-G, 398 nM (active).
For `CCCCNc1ncc(-c2ccc(CN3CCOCC3)cn2)c(NC2CCC(O)CC2)n1` (stereo unspecified), the Potency result in the assay on OV90, in the assay with PA-1, in the assay on Tov-21-G and with Tov112D was “inactive” each time.
In the case of `CCN1C(C)(C)CC(Oc2ccc(C(=O)Nc3ccc(NC(=O)Nc4cc(C(C)(C)C)on4)cc3)nc2)CC1(C)C`, the Potency entry with OV90, in the assay with PA-1, in the assay on Tov-21-G and with Tov112D was “inactive” throughout.
Take `Cn1c(CO)c(-c2ccccc2)c2cc([N+](=O)[O-])ccc21`: the Potency entry in the assay with OV90, with PA-1, in the assay on Tov-21-G and in the assay on Tov112D was “inactive” in each case.
As for `CC(=O)C=C=C1C(C)(C)CC(O)CC1(C)O[C@@H]1O[C@H](CO[C@H]2OC[C@](O)(CO)[C@H]2O)[C@@H](O)[C@H](O)[C@H]1O` (stereo partly specified), the Potency result with OV90, in the assay on PA-1, in the assay with Tov-21-G and in the assay with Tov112D was “inactive” each time.
Take `CC(C)(C[C@@](O)(Cc1cc2ccncc2[nH]1)C(F)(F)F)c1cc(F)ccc1O`: the Potency entry with OV90, in the assay with PA-1, in the assay with Tov-21-G and in the assay with Tov112D was “inactive” throughout.
In the case of `COc1cc(C#N)ccc1S(=O)(=O)Nc1ccc2c(c1)cc(C)c(=O)n2C`, the Potency result with OV90, with PA-1, with Tov-21-G and in the assay on Tov112D was “inactive” in each case.
As for `CCCCc1c(-c2ccc(OC)cc2)[nH]c2nccnc12`, the Potency result in the assay on OV90, with PA-1, with Tov-21-G and with Tov112D was “inactive” each time.
Turning to `CCC(C)C(=O)O[C@H]1[C@H](O)[C@@]2(COC(C)=O)C(CC1(C)C)C1=CCC3[C@@]4(C)CC[C@H](O[C@@H]5O[C@H](C(=O)O)[C@@H](O)[C@H](O)[C@H]5O)[C@@](C)(CO)C4CC[C@@]3(C)[C@]1(C)C[C@@H]2O` (stereo partly specified), the activity change, negative = cytotoxicity with OV90 is 0.006% [at 11.6 µM]; in the assay with PA-1 it was 5.51% [at 11.6 µM]; in the assay with Tov-21-G, 17.2% [at 11.6 µM]; in the assay on Tov112D, 6.69% [at 11.6 µM].
With `C[C@H](Nc1cc2c(-c3ccc4c(c3)OCO4)noc2cn1)c1ccccc1`, the Potency result in the assay on OV90, with PA-1, in the assay on Tov-21-G and with Tov112D was “inactive” throughout.
For the molecule `C[C@@H]1CC[C@@]23CC[C@]4(C)[C@@](C=CC5[C@@]6(C)CC[C@H](O)C(C)(C)C6CC[C@]54C)(OC2=O)C3[C@H]1C` (stereo partly specified), the Potency entry with OV90, with PA-1, with Tov-21-G and with Tov112D was “inactive” in each case.
Turning to `C/C(=C/C=C\C=C\Cc1cnco1)[C@@H](O)C(C)(C)C(N)=O`, the Potency result with OV90, with PA-1, with Tov-21-G and with Tov112D was “inactive” in each case.
With `C=C1CCC2C(C)(C)CCCC2(C)C1CC/C(C)=C\CO` (stereo unspecified), the Potency entry in the assay on OV90, with PA-1, with Tov-21-G and in the assay with Tov112D was “inactive” throughout.
For `COc1ccc2c(c1)C(C(=O)N(Cc1ccc(N(C)C)cc1)c1ccc(C(C)C)cc1)CCC2` (stereo unspecified), the Potency entry with OV90, in the assay on PA-1, in the assay on Tov-21-G and with Tov112D was “inactive” in each case.
